An excerpt weighted towards active compounds, which were near 21% of everything screened.
CHX counter – counter-screen for Shiga toxin inhibitors: cycloheximide protein synthesis inhibition; hit rate 12% among 300,000; cell reporter, cycloheximide protein synthesis inhibition counterscreen; max response, %; in the data active = max response mostly above about 13%, no sharp cut-off; inactive = mostly below about 14%; note: read at 38.3 µM for the half of the compounds with a filed dose; 0% is about no effect
Pf growth 48h – P. falciparum growth inhibition at 48 hours (one generation); P. falciparum luciferase growth in erythrocytes, 48 h; Potency, µM (series often up to 28.7 µM), for inactives: top-dose activity change, negative = inhibition, most hits filed as inhibitors; hit rate 5.9% among 310,000; AID 504832; note: potency is the fitted concentration of half-maximal effect; % is set by controls: 0 for no effect and ±100 for the full control effect
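Growth was read as firefly luciferase luminescence after a 48 h, 37 C, 5% CO2 exposure of compounds to reporter-bearing P. falciparum cultures (0.1% parasitemia, 2% hematocrit final) in Albumax-supplemented RPMI 1640.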
Shiga toxin inh – Shiga toxin inhibition. Vero cells, Shiga toxin protein synthesis inhibition reporter. inhibition, % at 38.7 µM. hit rate 9.2% among 290,000. AID 2315; in the data active = inhibition mostly above about 28%, no sharp cut-off; inactive = mostly below about 43%; note: 0% is about no effect
Pf growth 96h – inhibits malaria parasite growth, 96 h. hit rate 6.9% among 320,000. P. falciparum luciferase reporter growth, 96 h. Potency, µM (doses to about 28.7 µM), for the others: at the highest dose activity change, negative = inhibition, actives largely listed as inhibitors. AID 504834; note: potency is the fitted concentration of half-maximal effect; % is set by controls: 0 for no effect and ±100 for the full control effect
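Infected RBCs, 2% Hct / 0.05% parasitemia final; luciferase-reporter P. falciparum; cpd 96 h, 37 C, 5% CO2; luciferase detection reagent; luminescence.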
The depositor's hits bear a star; [ ] = remark or other dose. Unless noted, calls come from the whole dose curve; as a rule, active = well fitted inhibition curve with a large enough effect; inconclusive = small, poorly fitted or top-dose-only effect, or another doubt; inactive = no such curve, though single readings can be large or run the other way.

For COc1cc([N+](=O)[O-])ccc1NC(=O)CCCOc1cccc(C)c1 the results were CHX counter -4, Pf growth 48h 58%, Shiga toxin inh -2 and Pf growth 96h 62%.
COc1cccc(CCNCc2cccc(C(F)(F)F)c2)c1 was read as CHX counter 2, Pf growth 48h -20%, Shiga toxin inh -23 and Pf growth 96h 42%[1.15 µM].
Cc1c(S(=O)(=O)N2CCCCC2)c(=O)n(C)c(=O)n1C was read as Pf growth 48h 6% and Pf growth 96h -5%.
O=C(/C=C/c1ccc(Cl)c([N+](=O)[O-])c1)Nc1cccc(NC(=O)c2ccco2)c1 was read as CHX counter 36*, Pf growth 48h 12µM*, Shiga toxin inh 67* and Pf growth 96h inconclusive.
For CCOc1ccccc1CN(Cc1ccco1)S(=O)(=O)c1ccc(-n2cnnn2)c(OC)c1 the results were CHX counter 7, Pf growth 48h 10µM* and Shiga toxin inh 20.
For Cc1cc(C)n(-c2nnc(NC(C)(C)C)nn2)n1 the results were CHX counter 26*, Pf growth 48h 209%, Shiga toxin inh 54* and Pf growth 96h 181%.
For Cc1nn(CC(=O)NCCCN2CCCC2)c(=O)c2nn(-c3ccccc3)c(C)c12 the results were CHX counter -6, Pf growth 48h 24%, Shiga toxin inh -1 and Pf growth 96h inconclusive.
`C#C[C@]1(O)CC[C@H]2[C@H]3[C@H](CC[C@@]21C)C1=C(CC(=O)CC1)C[C@@H]3C` gave Pf growth 48h -5% and Pf growth 96h -26%.
For COc1ccc2nc3c(c(-c4ccccc4)c2c1)CCC3 the results were CHX counter 12, Pf growth 48h 12%, Shiga toxin inh 9 and Pf growth 96h inconclusive.
Screening O=C(Nc1ccncc1)C1CCCN(S(=O)(=O)c2cccc3cccnc23)C1 (stereo unspecified) returned CHX counter -3, Pf growth 48h -11%, Shiga toxin inh -10 and Pf growth 96h 5.9µM*.
Screening COc1cccc(-c2nnc(-c3ccccc3[N+](=O)[O-])o2)c1 returned CHX counter 41*, Pf growth 48h 99%, Shiga toxin inh 93* and Pf growth 96h 73%.
`O=C(COc1ccc([N+](=O)[O-])cc1)Nc1ccc(N2CCN(C(=O)c3ccco3)CC2)cc1` gave CHX counter 0, Pf growth 48h 14%, Shiga toxin inh -16 and Pf growth 96h 5.2µM*.
Screening CCC(CC)NC(=O)CN1CCN(S(=O)(=O)c2ccc(Br)s2)CC1 returned Pf growth 48h inconclusive and Pf growth 96h 35%.
Screening CCCOc1ccc(C2=NNC(=O)CC2)cc1 returned CHX counter 15*, Pf growth 48h 11%, Shiga toxin inh 12 and Pf growth 96h 66%.
Cc1cc2oc3c(c(=O)c2cc1C)C(c1ccc(F)cc1)N(CCCN1CCOCC1)C3=O (stereo unspecified) was read as CHX counter -1, Pf growth 48h 12µM*, Shiga toxin inh 3 and Pf growth 96h 10µM*.
For O=C1CCCN1CCCNc1ccc2nnc(CCC(=O)N3CCN(c4ccccc4)CC3)n2n1 the results were CHX counter -6, Pf growth 48h 11%, Shiga toxin inh -10 and Pf growth 96h 72%.
Cc1cccc(C(=O)N/N=C/c2ccc3c(c2)OCO3)n1 was read as CHX counter 18, Pf growth 48h 13%, Shiga toxin inh 41 and Pf growth 96h 204%.
Cn1c(CC(=O)c2ccc(Br)cc2)[n+](C)c2ccccc21 was read as CHX counter -3, Pf growth 48h 13µM*, Shiga toxin inh -8 and Pf growth 96h 0.74µM*.
`O=C(NCc1ccccc1Cl)c1ccc(CS(=O)Cc2ccc(Cl)cc2)o1` (stereo unspecified) gave CHX counter -2, Pf growth 48h -15%, Shiga toxin inh -7 and Pf growth 96h -7%.
For CN(Cc1ccccc1)C(=O)C1CCCN(Cc2cccc(Cl)c2)C1 (stereo unspecified) the results were CHX counter -5, Pf growth 48h -6%, Shiga toxin inh -5 and Pf growth 96h -21%.
O=C(CN1C(=O)NC2(CCc3ccccc32)C1=O)c1c[nH]c2ccccc12 (stereo unspecified) was read as Pf growth 48h 8.3µM* and Pf growth 96h inconclusive.
`CN(CC(=O)Nc1ccccc1Br)C(=O)CNC(=O)c1cccs1` gave Pf growth 48h inconclusive and Pf growth 96h -18%.
CN(C)CCN(Cc1cccs1)S(=O)(=O)c1csc(C(N)=O)c1 was read as CHX counter -5, Pf growth 48h 20%, Shiga toxin inh -4 and Pf growth 96h inconclusive.
O=Cc1cn(CC(O)CN2CCCCC2)c2ccccc12 (stereo unspecified) was read as CHX counter -1, Pf growth 48h 27%, Shiga toxin inh 14 and Pf growth 96h inconclusive.
`CCCn1c(NC(=O)C2COc3ccccc3O2)nc2ccccc21` (stereo unspecified) gave CHX counter -2, Pf growth 48h 9.3µM*, Shiga toxin inh -5 and Pf growth 96h inconclusive.
Screening S=C1CCC(c2ccc(Br)cc2)=NN1c1ccccc1 returned CHX counter -1, Pf growth 48h inconclusive, Shiga toxin inh -8 and Pf growth 96h 21%.
Screening COc1ccc(/C=C/C2=NNC(=O)CC2)cc1 returned CHX counter 27*, Pf growth 48h 97%, Shiga toxin inh 66 and Pf growth 96h 205%.
`O=C(Nc1cccc(C(F)(F)F)c1)c1csc(-c2ccncc2)n1` gave CHX counter 8, Pf growth 48h inconclusive, Shiga toxin inh -2 and Pf growth 96h inconclusive.
O=C(Nc1nc2c(s1)CCCC2)C1COc2ccccc2O1 (stereo unspecified) was read as CHX counter 38*, Pf growth 48h 70%, Shiga toxin inh 45* and Pf growth 96h inconclusive.
`COc1cccc(/C=C/C(=O)OCC(=O)Nc2ccc(Cl)c(S(=O)(=O)N(C)C)c2)c1` gave CHX counter 8, Pf growth 48h 11%, Shiga toxin inh 7 and Pf growth 96h -12%.
`c1ccc(-c2csc(N3CCCCCC3)n2)cc1` gave CHX counter 33*, Pf growth 48h 46%, Shiga toxin inh active and Pf growth 96h 0%.
For N#CCSc1ncnc2c1cnn2CCO the results were CHX counter -2, Pf growth 48h -1%, Shiga toxin inh -7 and Pf growth 96h inconclusive.
Screening CN1CCN(CC(O)COc2ccc(Cl)cc2)CC1 (stereo unspecified) returned CHX counter -5, Shiga toxin inh -5 and Pf growth 96h 20%.
O=C(NNC(=O)c1cc(OCC(F)(F)F)ccc1OCC(F)(F)F)c1cccc(C(F)(F)F)c1 was read as CHX counter 20*, Pf growth 48h 15µM*, Shiga toxin inh 56* and Pf growth 96h inconclusive.
`CCCn1c(SCC(=O)O)nc2ccccc21` gave CHX counter -1, Pf growth 48h 25%, Shiga toxin inh -21 and Pf growth 96h 32%.
Cc1ccc2c(c1)c1c(c(=O)n(-c3ccccc3C)c(=O)n1CC(=O)NCC1CCCO1)n2C (stereo unspecified) was read as CHX counter -1, Pf growth 48h inconclusive, Shiga toxin inh 1 and Pf growth 96h 9.3µM*.
